High-throughput results: PubChem BioAssay, NMMLSC
Compounds with a hit are over-represented: about 0.93% of the library has one in this group of screens.
AGP1 TOR yeast = modulators of AGP1-GFP expression in yeast TOR pathway, primary screen, cell-based, multiplex flow cytometry, S. cerevisiae, MLPCN library. AID 2066, 2009. 0.02% of 320,000 active. 3 h; GFP as percent of DMSO wells. GFP response vs DMSO, % at 10 µM;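 active means GFP response relative to DMSO above a set limit, near screen average plus 3 SD, cut at about 150% in these data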;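 further: median GFP channel fluorescence of the gated AGP1 strain per well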
MEP2 TOR yeast = modulators of MEP2-GFP levels in yeast, primary screen, S. cerevisiae, multiplex flow cytometry, MLPCN library. S. cerevisiae MEP2-GFP strain, 3 h; 100% = DMSO control level. GFP response vs DMSO, % at 10 µM. 0.51% of 330,000 active. AID 2016, 2009;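 active means GFP response versus DMSO above a set limit, roughly screen mean plus 3 SD, cut at about 180% in these data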;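 further: median GFP fluorescence of the barcode-gated MEP2-GFP cells per well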
RPL19A TOR yeast = RPL19A-GFP expression modulators in yeast, primary screen, cell-based, S. cerevisiae, multiplex flow cytometry, MLPCN; S. cerevisiae RPL19A-GFP strain, 3 h; hits give low values; 0.3% of 330,000 active; percent response vs DMSO, % at 10 µM; AID 2025, 2009;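 active means percent response vs DMSO below 50%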;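 further: median channel GFP fluorescence of the barcoded RPL19A-GFP strain; ratio of sample median GFP to plate DMSO average so 100% = DMSO; lower means less RPL19A-GFP as with rapamycin TOR inhibition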
CIT2 TOR yeast = modulators of CIT2-GFP expression in yeast, primary screen, S. cerevisiae, GFP fusion, multiplex flow cytometry, MLPCN library; GFP response vs DMSO, % at 10 µM; 0.065% of 320,000 active; S. cerevisiae CIT2-GFP strain, 3 h; 100 means same as DMSO wells; AID 2029, 2009;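 active means GFP response relative to DMSO above a set limit, near the screen mean plus 3 SD, cut at about 150% in these data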;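 further: ratio of well median GFP fluorescence to mean of DMSO wells on the plate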
LAP4-GFP MLPCN = modulators of LAP4-GFP expression in yeast, primary screen, S. cerevisiae, multiplex flow cytometry, MLPCN library; 0.34% of 320,000 active; 3 h; median GFP as percent of DMSO wells; AID 2023, 2009; GFP response vs DMSO, % at 10 µM;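 active means GFP response vs DMSO above a set limit, about the screen mean plus 3 SD, cut at about 150% in these data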
LAP4 cherry2 = LAP4-GFP expression modulators in yeast, confirmation, cell-based, second cherry pick, flow cytometry. shares compounds with LAP4-GFP MLPCN. S. cerevisiae LAP4-GFP strain, 3 h. GFP response vs DMSO, % at 10 µM. 20% of 590 active;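 active means GFP signal as percent of the solvent control above about 150%, meaning raised reporter expression, limit read from the data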;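 further: ratio of well median GFP fluorescence to plate DMSO mean so 100% = DMSO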
MEP2 cherry2 = modulators of MEP2-GFP levels in yeast, confirmation, S. cerevisiae, flow cytometry GFP, second cherry picks; shares compounds with LAP4-GFP MLPCN; S. cerevisiae MEP2-GFP strain, 3 h; GFP response vs DMSO, % at 10 µM; 10% of 590 active;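 active means GFP signal above 150% of the solvent control wells, that is a rise of more than half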;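 further: median channel GFP fluorescence of all gated yeast cells per well; ratio of median GFP to plate DMSO average so 100% = DMSO level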
RPL19A GFP CP2 = RPL19A-GFP modulators in TOR pathway yeast, confirmation, cell-based, S. cerevisiae, flow cytometry, second cherry pick; shares compounds with LAP4-GFP MLPCN; S. cerevisiae RPL19A-GFP strain, 3 h; hits give low values; 100% means same as DMSO wells; GFP response vs DMSO, % at 10 µM; 3% of 590 active; AID 2623, 2010;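 active means under 65% GFP response relative to DMSO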;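 further: median GFP channel fluorescence per well over the all cells gate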
CIT2-GFP pick2 = modulators of CIT2-GFP expression in yeast, confirmation, flow cytometry, second cherry pick, single plex; shares compounds with LAP4-GFP MLPCN; S. cerevisiae CIT2-GFP strain, 3 h; DMSO control wells read 100%; GFP response vs DMSO, % at 10 µM; 8% of 590 active;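 active means GFP response vs DMSO above about 150%, limit read from the data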;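 further: median green fluorescence per well over all gated yeast cells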
AGP1 GFP CP2 = AGP1-GFP expression modulators, hit retest, confirmation, cell-based, flow cytometry, S. cerevisiae, cherry pick set 2; shares compounds with LAP4-GFP MLPCN; S. cerevisiae AGP1-GFP strain, 3 h; percent response vs DMSO, % at 10 µM; 590 tested, under 10 active;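 active means over 150 percent of DMSO response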;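 further: median GFP channel fluorescence over all cells without mother daughter split; sample median GFP divided by mean DMSO control so 100% equals DMSO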
Yeast autofluor = compound autofluorescence in yeast s288c, dose response, artefact control for yeast TOR pathway GFP screen, s288c strain. S. cerevisiae s288c, 520 nm autofluorescence, flow cytometry, 3 h; hits give high values; zero means same as solvent-only cells. 610 tested, under 10 active. shares compounds with LAP4-GFP MLPCN. fluorescence change (kMESF span) at 33 µM;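 active means fluorescence span over the dose series, or activity score, above about 33, limit read from the data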
Numbers without * were called inactive; ? = inconclusive; · = no result given; [ ] = remark or other dose.

SMILES | AGP1 TOR yeast | MEP2 TOR yeast | RPL19A TOR yeast | CIT2 TOR yeast | LAP4-GFP MLPCN | LAP4 cherry2 | MEP2 cherry2 | RPL19A GFP CP2 | CIT2-GFP pick2 | AGP1 GFP CP2 | Yeast autofluor
CCOC(=O)N1CCC(N2Cc3cccc(C(=O)Nc4ccc(N(CC)CC)cc4C)c3C2=O)CC1 | 102.2 | 95.0 | 97.1 | 103.8 | 94.8 | · | · | · | · | · | ·
CC(C)(C)c1ccc(C(=O)NC2CCN(Cc3ccccc3)CC2)cc1 | 98.4 | 106.6 | 107.1 | 96.8 | 99.9 | · | · | · | · | · | ·
O=C1CC(c2ccccc2)c2cc(O)ccc2O1 (stereo not given) | 101.4 | 103.1 | 103.9 | 108.2 | 100.6 | · | · | · | · | · | ·
CCN=C1S/C(=C\c2ccc(N3CCOCC3)cc2C)C(=O)N1CC | 104.1 | 105.6 | 109.0 | 110.0 | 96.9 | · | · | · | · | · | ·
CS(=O)(=O)c1sc(C#N)c2c1C(=O)CC(c1ccccc1)C2 (stereo not given) | 95.3 | 99.1 | 89.3 | 82.4 | 209.1* | · | · | · | · | · | 0.92
O=C(COc1ccccc1)NNC(=S)NC(=O)c1ccc(Cl)cc1Cl | 98.2 | 119.0 | 108.5 | 92.0 | 219.3* | 259.5* | 185.2* | 83.3 | 122.4 | 117.5 | 1.41
COC(=O)/C(=C/c1c[nH]c2ccccc12)NC(C)=O | 108.4 | 113.2 | 107.0 | 115.2 | 100.1 | · | · | · | · | · | ·
CC1(C)Cc2c(sc(NC(=O)c3ccc4c(c3)OCCO4)c2C(N)=O)C(C)(C)N1 | 107.4 | 116.8 | 96.2 | 152.8* | 94.8 | 97.2 | 101.3 | 99.1 | 108.5 | 98.6 | ·
COc1ccc(OC)c(NC(=O)COC(=O)CCCN=C2NS(=O)(=O)c3ccccc32)c1 | 105.5 | 110.1 | 86.2 | 83.9 | 162.8* | 100.0 | 101.5 | 100.0 | 98.4 | 101.1 | ·
CC1=CC(=O)C(C(C)C)=C/C1=N/OS(=O)(=O)c1ccccc1 | 98.4 | 77.0 | 72.9 | 75.1 | 215.7* | · | · | · | · | · | 2.75
CC(C)c1ccc(NC2CCCN(C(=O)c3cccs3)C2)cc1 (stereo not given) | 103.4 | 97.9 | 101.5 | 99.9 | 99.2 | · | · | · | · | · | ·
O=c1cc(N2CCCCC2)[nH]c(=O)n1C1CCCCC1 | 97.8 | 101.4 | 102.5 | 92.5 | 104.0 | · | · | · | · | · | ·
Oc1ccc(COCc2ccccc2)c2cccnc12 | 101.6 | 95.7 | 96.5 | 99.0 | 160.3* | · | · | · | · | · | 0.4
COc1ccc(N2CCN(c3ccc(C(=O)O)cc3[N+](=O)[O-])CC2)cc1 | 97.6 | 106.3 | 103.8 | 104.9 | 95.5 | · | · | · | · | · | ·
Cc1cc2ccccn2c1C(=O)c1ccc([N+](=O)[O-])o1 | 97.5 | 100.7 | 83.8 | 121.3 | 218.3* | · | · | · | · | · | 17.6
CCOc1ccc(S(=O)(=O)NCc2ccncc2)cc1 | 112.7 | 108.5 | 103.8 | 106.5 | 97.3 | · | · | · | · | · | ·
O=C(c1ccccc1Cl)N1CCC(N2CCC(C(=O)N3CCCC3)CC2)CC1 | 95.8 | 97.6 | 97.1 | 93.0 | 85.1 | · | · | · | · | · | ·
CC(C)CN(C(=O)COC(=O)CNC(=O)c1ccccc1F)c1c(N)n(Cc2ccccc2)c(=O)[nH]c1=O | 120.3 | 102.3 | 97.9 | 104.8 | 108.4 | · | · | · | · | · | ·
O=C(OC1CSc2nc3ccccc3n2C1)c1ccco1 (stereo not given) | 25.2 | 282.5* | 18.1* | 90.1 | 94.0 | 101.0 | 104.8 | 101.1 | 104.0 | 103.5 | ·
COc1ccc(C2=CC3=C(Br)C(=O)C(C)(OC(=O)c4cccs4)C(=O)C3=CO2)cc1 (stereo not given) | 17.6 | 158.6 | 65.0 | ? | 140.7 | · | · | · | · | · | ·
COc1ccc(C(=O)OCc2c(-c3ccccc3)ncc3ccccc23)cc1 | 104.0 | 110.8 | 97.7 | 90.2 | 151.2* | 117.3 | 101.5 | 96.0 | 107.4 | 95.7 | ·
N/C(Cc1ccc(Cl)cc1Cl)=N\OC(=O)c1ccccc1 | 41.0 | 121.0 | 87.2 | 118.8 | 169.8* | · | · | · | · | · | 7.65
O=C(CCl)N1CCN(CC(=O)N2CCCC2)CC1 | 99.3 | 101.9 | 95.5 | 96.5 | 94.9 | · | · | · | · | · | ·
CCCSc1ccc(-c2nn(-c3ccccc3)cc2/C=C(/C#N)C(=O)NCCCOC)cc1 | 99.5 | 107.6 | 103.4 | 110.5 | 101.7 | · | · | · | · | · | ·
CCN(c1ccccc1)S(=O)(=O)c1ccc(OC)c(NC(=O)c2cc(F)c(F)c(F)c2F)c1 | 116.7 | 114.3 | 95.1 | 92.6 | 176.8* | 100.0 | 99.8 | 101.1 | 98.4 | 97.4 | ·
SMILES | AGP1 TOR yeast | MEP2 TOR yeast | RPL19A TOR yeast | CIT2 TOR yeast | LAP4-GFP MLPCN | LAP4 cherry2 | MEP2 cherry2 | RPL19A GFP CP2 | CIT2-GFP pick2 | AGP1 GFP CP2 | Yeast autofluor
CN(C)CCCNC(=O)C(=O)Nc1cc2c3c(c1)CC(=O)N3CCC2 | 98.5 | 96.8 | 97.3 | 96.3 | 95.2 | · | · | · | · | · | ·
O=c1ccc(-c2ccccc2)nn1Cc1ccccc1 | 96.8 | 101.5 | 100.0 | 93.9 | 102.6 | · | · | · | · | · | ·
O=C1C2C3C=CC(C3)C2C(=O)N1/N=C/c1cc(Br)cc([N+](=O)[O-])c1O (stereo not given) | 84.8 | 104.9 | 93.4 | 91.3 | 179.9* | 142.3 | 123.1 | 95.8 | 125.5 | 95.0 | ·
COCCN1C(=O)/C(=C/c2ccc(N3CCCC3)cc2C)SC1=S | 106.1 | 185.7* | 120.0 | 190.4* | 129.3 | · | · | · | · | · | 1.9
O=C(COC(=O)Cc1c(Cl)cccc1Cl)NCC1CCCO1 (stereo not given) | 97.3 | 95.7 | 98.0 | 91.9 | 98.7 | · | · | · | · | · | ·
CN(C(=O)CC1C(=O)NCCN1Cc1cccc(C(F)(F)F)c1)C1CCOCC1 (stereo not given) | 95.7 | 91.7 | 99.3 | 89.9 | 97.1 | · | · | · | · | · | ·
